Structures are written as SMILES. Values without a mark were called inactive. The call rests on the fitted dose curve; in most records, active means well fitted curve in the direction sought with a large enough effect; inconclusive means small, poorly fitted or top-dose-only effect, or another doubt; inactive means no such curve, though single readings can be large or run the other way.

We go through 40 compounds from PubChem BioAssay (NCATS).

This assay in a line: qHTS for compounds that reverse cellular toxicity of Amyloid beta (A-beta) peptide in yeast: LOPAC Validation Assay (AID 720559). Particulars: yeast expressing A-beta; series mostly up to 46.1 µM; growth rescue, positive = activation: at the top concentration. An excerpt:
The A-beta peptide is produced by the processing of the amyloid precursor protein (APP) by two proteases, beta and gamma secretases. […] A-beta42 is regarded as the most amyloidogenic form due to its hydrophobicity; however, precisely how A-beta42 induces neurotoxicity is unclear. To understand further this biology and its potential therapeutic implications for human neurodegenerative disease, a quantitative high-throughput screen for compounds that reverse the cellular toxicity of the A-beta peptide was developed.
A yeast based screen was used because it recapitulates the salient feature of protein mis-folding disorder accurately. This cell-based phenotypic screen provides a significant, unbiased advantage by letting the compounds and models inform us which proteins or pathways are most relevant. The ideal chemical candidates would therefore have activity in both our primary yeast and secondary neuronal toxicity assays, as well as in mouse models. They will be valuable tools for dissecting diverse protein homeostasis pathologies and could potentially become the focus for future pre-clinical development. For this […] assay, inhibition of A-beta rescues the toxic effect in the yeast cell, resulting in increase of signals.
NIH Chemical Genomics Center [NCGC]
NIH Molecular Libraries Probe Centers Network [MLPCN]
Assay Submitter (PI): Susan Lindquist, Whitehead Institute, Massachusetts Institute of Technology
[1] Vassar R,et al (1999). Beta-secretase cleavage of Alzheimer's amyloid precursor protein by the transmembrane aspartic protease BACE. Science. 286: 735-741.
[2] Yan R, et al (1999). Membrane-anchored aspartyl protease with Alzheimer's disease beta-secretase activity. Nature.
Two and a half microliter / well of yeast growth medium were dispensed in a 1536 assay plate. Compounds were pinned using the Kalypsys robotic system followed by addition of 2.5 uL / well yeast solution. The assay plates were incubated at 30 C. After 48 hr, the absorbance signal at 600 nm was obtained using the PerkinElmer ViewLux plate reader to assess yeast growth. The data was normalized to the positive control of an equimolar mixture of ferric chloride (FeCl3) and clioquinol and to the negative control DMSO.
For the compound `NC(N)=N[C@@H](CCC(=O)O)C(=O)O`, the “growth rescue, positive = activation” value was -6.11%.
For `CC(/C=C/c1cccc(Oc2ccc(F)cc2)c1)N(O)C(N)=O` (stereo not given) the value was -1.53%.
To `CCCCCCCCCCCCCCSCC(=O)O` belongs 16.1%; to `CN1CC(O)C(O)C(O)C1CO` (stereo not given), -1.98%; to `NC(N)=NC(N)=Nc1cccc(Cl)c1`, -1.76%.
Consider `O=c1cc(-c2ccccc2)[nH]c2nc(Cl)ccc12`, for which the “growth rescue, positive = activation” value was -2.79%.
Take `Cc1cccc(C)c1OCC(N)C(C)C` (stereo not given): the “growth rescue, positive = activation” value is 2.7%.
For the compound `c1ccc2c(c1)CC(N1CCN(c3cccc4c3OCCO4)CC1)C2`, the “growth rescue, positive = activation” value was -3%.
To `CNCCNS(=O)(=O)c1cccc2cnccc12` belongs -6.96%; to `N=C(N)SCCN`, -0.701%; to `COc1cccc(OC)c1OCCNCC1CSc2ccccc2O1` (stereo not given), -1.37%.
For `CC(=O)/C(C)=N/O` the value was -3.53%; for `Cn1cc(C(=O)OCC2CCN(CCNS(C)(=O)=O)CC2)c2ccccc21`, 0.782%.
To `OC[C@H]1O[C@@H](n2cnc3cncnc32)[C@H](O)[C@@H]1O` belongs 0.855%; to `CC[n+]1c(/C=C/C=C2/N(C)c3ccccc3C2(C)C)sc2ccccc21`, -62.2%; to `CCC1(O)CC2CN(CCc3c([nH]c4ccccc34)[C@@](C(=O)OC)(c3cc4c(cc3OC)N(C=O)C3[C@]45CCN4CC=C[C@@](CC)([C@@H](OC(C)=O)[C@]3(O)C(=O)OC)[C@H]45)C2)C1` (stereo not given in full), -4.84%.
For the compound `O=C(O)C1CN(CCCP(=O)(O)O)CCN1` (stereo not given), the “growth rescue, positive = activation” value was 2.22%.
Consider `CCCCCCCCCCC/C=C\C(C)(C)/C=C\CCCC(=O)O`, for which the “growth rescue, positive = activation” value is 5.58%.
For the compound `O=c1cc(-c2ccccc2F)[nH]c2cc3c(cc12)OCO3`, the “growth rescue, positive = activation” value is -2.65%.
For `CC[C@@H]1Cc2cc(O)ccc2C2=C1c1ccc(O)cc1C[C@H]2CC` the value was -61.4%; for `N=S(=O)(O)Cc1noc2ccccc12`, -7.92%.
`Cn1c(=O)c2[nH]c(-c3ccc(S(=O)(=O)O)cc3)nc2n(C)c1=O`: the “growth rescue, positive = activation” value is 0.0788%.
To `CC(=O)N[C@@H](Cc1c[nH]c2ccccc12)C(=O)OCc1cc(C(F)(F)F)cc(C(F)(F)F)c1` belongs 1.26%; to `CC(=O)[C@H]1CCC2C3CC=C4C[C@@H](OS(=O)(=O)O)CC[C@]4(C)C3CC[C@@]21C` (stereo not given in full), -11.1%.
With `CC(O)C(O)[C@H]1CNc2nc(N)[nH]c(=O)c2N1` (stereo not given in full), the “growth rescue, positive = activation” value was 4.52%.
For `O=S(=O)(c1cccc2c(Cl)cccc12)N1CCCNCC1`, the “growth rescue, positive = activation” value was -3.55%.
To `Cc1nc(N=Nc2ccc(C(=O)O)cc2)c(COP(=O)(O)O)c(C=O)c1O` belongs 5.05%; to `O=C(O)Cc1c[nH]c2ccc(O)cc12`, -4.02%; to `CSC(=N)N`, -2.5%.
For `CC(C)(C)c1cc(/C=C(\C#N)C(N)=S)cc(C(C)(C)C)c1O` the value was -33.5%.
For `CCCCCC(O)CCCC(=O)O` (stereo not given) the value was -2.1%.
With `Nc1ccc(N2C(=O)c3ccccc3C2=O)c(Cl)c1`, the “growth rescue, positive = activation” value was -0.807%.
For the compound `Cc1cccc(C(=O)NCN2CCN(c3ccccc3C#N)CC2)c1`, the “growth rescue, positive = activation” value was -5.3%.
For `C[C@@]1(C2CCCC2)Cc2cc(OCC(=O)O)c(Cl)c(Cl)c2C1=O` the value was -0.351%; for `C[C@H](NC(=O)/C(C#N)=C/c1ccc(O)c(O)c1)c1ccccc1`, -5.28%; for `NC(=O)CNCCC(c1ccccc1)c1ccccc1`, -0.997%.
For `CN1CCN(c2nc3cc(C(F)(F)F)ccc3n3cccc23)CC1` the value was -12%; for `CC(C)(C)c1ccc(/C=C/C(=O)Nc2ccc3c(c2)OCCO3)cc1`, -6.96%.
To `CCCn1c(=O)c2[nH]c(-c3ccc(S(=O)(=O)O)cc3)nc2n(CCC)c1=O` belongs -1.97%; to `NC(=O)c1cc[n+](CC2=C(C(=O)O)N3C(=O)[C@@H](NC(=O)[C@@H](c4ccccc4)S(=O)(=O)[O-])[C@H]3SC2)cc1`, -0.249%.
